Screening data (PubChem)
HEK cytotox: kills HEK 293 cells; HEK 293 viability, ATP luminescence (CellTiter-Glo), 48-72 h; Potency, µM (titrated, usually from 115 µM), for the others: top-dose activity change, negative = cytotoxicity, hits mostly inhibitors; hit rate 6.6% among 94,000; also: nearly all actives have a fitted effect of over 60% in size
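qHTS cytotoxicity; HEK 293, 250 cells/well; compound pinned; 48 or 72 hr, 37 degree Celsius, 5% CO2, 95% humidity; CellTiter-Glo, 10 min RT; luminescence (ATP).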
Luciferase inh: Photinus pyralis luciferase inhibition. P08659. purified P. pyralis luciferase, luminescence, biochemical. Potency, µM (highest dose often 115 µM), actives largely listed as inhibitors. hit rate 2.5% among 76,000. AID 1347043; also: nearly all actives have a fitted effect of over 65% in size
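Cell-free enzyme assay, 10nM P. pyralis luciferase, luciferin and ATP each at 10uM. Inhibition profiled over a 6-point titration, read as luminescence.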
NIH3T3 tox: NIH 3T3 cell cytotoxicity | AID 1345082 | hit rate 4.3% among 94,000 | NIH 3T3 viability, CellTiter-Glo ATP luminescence, 48-72 h | Potency, µM (series often up to 96.7 µM), without a hit: at the top dose activity change, negative = cytotoxicity, most hits filed as inhibitors; also: nearly all actives have a fitted effect of over 55% in size
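Mouse fibroblast NIH 3T3 cells, 400 per well, received compound via pintool and were incubated for 48 or 72 hr prior to CellTiter-Glo ATP luminescence measurement.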
SNCA viab count: counter-screen for SNCA expression inhibitors: cell viability; HEK-293-SNCA-luc viability, GF-AFC fluorescence, 24 h; Potency, µM (highest dose often 57.1 µM), inactives show top-dose activity change, negative = cytotoxicity, hits mostly cytotoxic; hit rate 0.12% among 150,000;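 also: 0% = DMSO-treated cells and -100% = medium-only wells without cells; nearly all actives have a fitted effect of over 30% in size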
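HEK-293-SNCA-luc cells (1500/well) plated 24 h, then exposed 24 h to a dilution series; GF-AFC added 30 min at 37C, fluorescence 405/540 nm; normalised to medium-only and DMSO wells, Hill fit.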
SNCA expr inhib: inhibitors of alpha-synuclein (SNCA) gene expression. HEK-293 SNCA-luciferase knock-in, luminescence, 24 h. Potency, µM (doses to about 57.2 µM), without a hit: at the top dose activity change, negative = inhibition, most hits filed as inhibitors. hit rate 0.17% among 140,000;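 also: plate controls were DMSO cells for no effect and cell-free wells for full effect; nearly all actives have a fitted effect of over 45% in size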
hNpr1 antagonist: blocks ANP-stimulated signaling of human Npr1 receptor. P16066. HEK293 hNpr1 GloSensor cGMP, ANP-stimulated luminescence. Potency, µM (series often up to 46.3 µM), inactives show at the highest dose activity change, negative = inhibition, most hits filed as inhibitors. hit rate 1.6% among 76,000. AID 1347048; calls by dose curve; also: nearly all actives have a fitted effect of over 60% in size
Target sequence (P16066 whole entry, looked up): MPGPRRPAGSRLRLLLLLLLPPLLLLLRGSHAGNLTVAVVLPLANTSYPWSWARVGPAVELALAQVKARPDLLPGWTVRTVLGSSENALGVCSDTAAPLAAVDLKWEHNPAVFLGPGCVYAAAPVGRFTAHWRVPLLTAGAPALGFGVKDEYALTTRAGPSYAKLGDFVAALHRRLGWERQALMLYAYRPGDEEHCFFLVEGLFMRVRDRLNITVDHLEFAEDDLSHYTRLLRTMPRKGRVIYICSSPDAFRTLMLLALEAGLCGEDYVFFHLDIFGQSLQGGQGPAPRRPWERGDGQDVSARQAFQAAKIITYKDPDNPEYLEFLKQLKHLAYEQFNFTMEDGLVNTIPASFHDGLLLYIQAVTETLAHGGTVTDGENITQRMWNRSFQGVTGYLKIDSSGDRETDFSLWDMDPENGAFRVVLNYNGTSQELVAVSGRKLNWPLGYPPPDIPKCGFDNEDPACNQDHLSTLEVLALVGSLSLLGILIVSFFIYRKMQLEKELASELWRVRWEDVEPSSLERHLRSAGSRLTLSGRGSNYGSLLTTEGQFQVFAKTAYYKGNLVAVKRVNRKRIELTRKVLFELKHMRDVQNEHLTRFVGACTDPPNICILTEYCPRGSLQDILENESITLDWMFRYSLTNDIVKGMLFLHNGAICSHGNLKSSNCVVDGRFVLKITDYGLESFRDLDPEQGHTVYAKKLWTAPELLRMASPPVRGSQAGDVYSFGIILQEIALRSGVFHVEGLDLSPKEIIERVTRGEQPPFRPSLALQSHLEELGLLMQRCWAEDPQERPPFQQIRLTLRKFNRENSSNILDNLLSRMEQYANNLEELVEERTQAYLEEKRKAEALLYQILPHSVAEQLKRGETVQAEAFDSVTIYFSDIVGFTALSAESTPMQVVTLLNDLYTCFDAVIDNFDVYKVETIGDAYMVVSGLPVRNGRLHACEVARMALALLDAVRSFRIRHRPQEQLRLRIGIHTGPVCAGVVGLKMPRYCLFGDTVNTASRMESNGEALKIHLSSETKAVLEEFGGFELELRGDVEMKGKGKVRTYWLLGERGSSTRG
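Compound pre-incubated 30 min at room temperature on GloSensor-loaded HEK293 cells stably carrying hNpr1 and the pGS-40F cGMP biosensor. Stimulation uses hNppA at 0.1 nM final; luminescence is taken at baseline and 20 min post-agonist.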
Starred values were filed as active, the others as inactive; i = inactive; ? = inconclusive; . = no result shown; [ ] = dose if it differs, or a comment. Rows were chosen to be rich in hits. Some 7.2% of all compounds tested hit in one or more screens of this group. Unless noted, calls follow the shape of the dose curve; as a rule, active = well fitted curve in the direction sought with a large enough effect; inconclusive = small, poorly fitted or top-dose-only effect, or another doubt; inactive = no such curve, though single readings can be large; an effect the other way counts as inactive or inconclusive. Unless noted, % is scaled to controls: 0 for no effect and ±100 for the full control effect; potency is read from the fitted curve at half-maximal effect.

SMILES	HEK cytotox	Luciferase inh	NIH3T3 tox	SNCA viab count	SNCA expr inhib	hNpr1 antagonist
CC(C)c1csc(CN2CC[C@@H](c3ccc4c(c3)OCO4)[C@H](O)C2)n1	22µM*	i	?	-9%	7%	?
COc1cccc(CCC(=O)N(C)C2CCc3nn(CC4CC4)c(=O)n3CC2)c1 (configuration not stated)	-18%	i	-2%	-5%	-2%	-2%
O=C(C1CCN(c2nccc(Nc3ccccc3Cl)n2)CC1)N1CCN(Cc2ccccc2)CC1	?	.	32µM*	-11%[12.5 µM]	?	.
Cc1ccc(CN2CCC3(CC2)COc2ccccc2NC3=O)cc1	-18%[172 µM]	i	-10%[138 µM]	7%[87.6 µM]	-1%[87.6 µM]	0%[70.6 µM]
O=C(c1n[nH]c2c1CCCC2)N1CCc2c(nc3cc(-c4ccccc4)[nH]n3c2=O)C1	-1%	i	i	-4%	-19%	-10%
O=C(c1cnc2c(c1)N(C(=O)CCc1ccccc1)CCC2)N1CCC(c2ccccc2)CC1	79µM*	i	?	-14%	20%	5%
COc1ccc(C(=O)N[C@H]2C[C@@H](Cc3cc(COc4ccccc4)on3)C2(C)C)cc1	?	i	28µM*	?	16%[87.6 µM]	?
CCC(=O)N1CCC(c2ncc(C)n2Cc2ccccc2)C1 (configuration not stated)	?	i	-26%	9%	15%	1%
CCCNC(=O)C1COC2(CCC(C)CC2)N1C(=O)c1ccccc1Cl (configuration not stated)	?	i	-27%	3%	14%	-2%
COc1cccc(-c2cc(-c3c(C)noc3C)c3cncn3c2)c1	?	i	40µM*	-8%[87.6 µM]	9%[87.6 µM]	-15%[70.6 µM]
COCc1cc(C[C@@H]2C[C@H](NC(=O)c3ccco3)C2(C)C)no1	-22%[172 µM]	i	-19%[138 µM]	1%[87.6 µM]	-2%[87.6 µM]	-18%[70.6 µM]
O=C(CC1CCCN(c2cn[nH]c(=O)c2)C1)N1CCCCC1 (configuration not stated)	2%	i	i	-5%	16%	16%
Cc1nc2c(c(-c3ccc(Cl)cc3)n1)CN([S+](=O)([O-])c1ccsc1)CC2	-28%	i	22µM*	5%	-7%	12%
COc1ccc(C(=O)NC2CCN(c3cc(-c4ccccc4)[nH]n3)CC2)c(OC)c1	79µM*	i	?	-10%	-9%	-5%
CCNC(=O)CN1C(=O)NC(CCc2ccccc2)(C2CCNCC2)C1=O (configuration not stated)	-19%	i	-17%	11%	-7%	1%
O=C(O)CCC(=O)N1Cc2ccccc2CC2(CCCN(Cc3ccccc3)C2)C1 (configuration not stated)	-4%	.	-3%	0%	-10%	.
O=C(NC1CCCC1)C1CCCCN1Cc1ccc(-c2cccs2)cc1 (configuration not stated)	32µM*	.	40µM*	2%	?	.
OC(c1cccc(C(F)(F)F)c1)c1nc(Nc2cccc(Cl)c2)n[nH]1 (configuration not stated)	63µM*	i	50µM*	-22%[87.6 µM]	?	?
CC(=O)c1ccc(NC(=O)O[C@@H]2CO[C@H]3[C@@H]2OC[C@@H]3NC(=S)NC2CCCCC2)cc1	79µM*	i	-20%	-2%	17%	-19%
O=C(Cc1ccc(N(Cc2cccc(F)c2)C(=O)c2ccco2)cc1)NCc1ccco1	89µM*	i	?	7%	-24%	0%
O=C(NC1CCN(Cc2cccc(-c3cccs3)c2)CC1)c1ccc(F)cc1	?	.	?	-4%[12.5 µM]	-15%	.
CCCNC(=O)CCC1CCN(c2cc(NCCC)ncn2)CC1	1%	?	-11%	-1%	3.2µM*	-3%
CCc1ccc(CN2CCCC(CNC(=O)c3cccc(OC)c3OC)C2)o1 (configuration not stated)	?	i	-3%	-9%	3%	6%
Cn1ccc2c(C(=O)NCc3cccnc3)nc(-c3cncnc3)cc21	-21%[172 µM]	i	45µM*	6%[87.6 µM]	-2%[87.6 µM]	2%[70.6 µM]
COCCN1CCN(C[C@@H]2C=C(C)[C@H](Cc3nnc(-c4cccnc4)o3)C[C@H]2C(C)C)CC1	?	i	?	-6%	5%	-4%
SMILES	HEK cytotox	Luciferase inh	NIH3T3 tox	SNCA viab count	SNCA expr inhib	hNpr1 antagonist
COc1ccc(-c2cc(N3CCCC(NC(=O)c4ccc(C)nc4)C3)n[nH]2)cc1 (configuration not stated)	-63%	35µM*	?	-18%	16%	-24%
CCC(C)(C)C(=O)N1CCC2(CC1)CC(N(Cc1ccc(F)cc1)C1CC1)CCO2 (configuration not stated)	45µM*	i	?	-9%	-11%	-8%
CN(C)CCNC(=O)c1ccc2c(c1)C1(CCCN(CC3CC3)C1)CN2C (configuration not stated)	?	i	89µM*	-16%[87.6 µM]	11%[87.6 µM]	-1%[70.6 µM]
CC1Oc2ccc(NC(=O)c3c(F)cccc3F)cc2CN(Cc2ccccc2F)C1=O (configuration not stated)	?	i	?	2%	4%	-2%
Cc1ccc(-c2c(C(=O)CCl)n(CCCO)c3ncnc(N)c23)cc1	.	.	.	24µM*	.	.
Cc1ccc(-c2nnc3ccc(NC4CCCCC4)nn23)nc1	71µM*	i	?	-1%[87.6 µM]	-15%[87.6 µM]	-17%[70.6 µM]
CN(C)Cc1cc(C[C@@H]2C[C@H](NC(=O)C3CCC3)C2(C)C)no1	?	i	-25%[174 µM]	-1%[87.6 µM]	1%[87.6 µM]	-2%[70.6 µM]
CC(=O)N1CCC(c2nnc3n2C(C(=O)N2CCN(C)CC2)CC3)CC1 (configuration not stated)	-11%	.	-17%	-9%[12.5 µM]	-4%	.
CC(C)(C)c1ccnc(N[C@H]2CO[C@H]3[C@@H]2OC[C@@H]3NC(=O)c2cccs2)n1	?	?	-28%[138 µM]	-3%[87.6 µM]	-13%[87.6 µM]	?
Fc1ccc(CNC[C@H]2Cn3cc(-c4ccccc4)nc3CO2)cc1	?	i	?	4%[87.6 µM]	2%[87.6 µM]	-10%[70.6 µM]
CCCNCc1ccc(-c2ccccc2)o1	-6%	i	i	19%	36%	-1%
O=C(c1cnccn1)N1CCCC(n2cc(-c3nc(-c4ccccc4)no3)nn2)C1 (configuration not stated)	-24%	i	-17%	3%	104%	-20%
Cc1cc(C)n(CCC(=O)N2CC(F)(F)C[C@H]2c2nc(C)no2)n1	0%	i	2%	4%	-1%	7%
COc1ccc(CN2CC3(CCN(C(=O)c4ccc(OC)c(F)c4)CC3)C2=O)cc1	-23%	i	-25%	0%	?	1%
